Laboratory results taken from PubChem BioAssay AID1159580 (chemical genetic matrix, 2015).
Several values for one entry are separate records, joined by “and”; a condition that tells them apart may be missing. Equal values may be shown once. The whole screen tested about 5,500 compounds, of which about 2,000 (36%) were called active. About 18% were inconclusive and are not listed. No stated cut-off is given here; in the data, active means normalized growth mostly below about 0.91 (no sharp cut-off); inconclusive means no clear call, values can overlap the other calls; inactive means mostly above about 0.92. Some of the results follow.

Assay: chemical genetic growth profiling, strain panel (AID 1159580);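 further: tested at 20 µM; growth read once vehicle control cultures reached saturation at 30 °C; 1 = growth at the plate median or of vehicle wells; lower values mean less growth of the strain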
Conditions: S. cerevisiae deletion strains, growth OD

Measured: normalized growth

Cn1c(=O)c2[nH]cnc2n(C)c1=O
inactive: locus YAL013W, strain DEP1, active compounds read low 0.996 | locus YAL021C, strain ccr4, active compounds read low 1.03 | locus YAL026C, strain drs2, active compounds read low 1.03 | locus YAL030W, strain snc1, active compounds read low 1.02 | locus YAL040C, strain CLN3, active compounds read low 0.999 | locus YBL061C, strain skt5, active compounds read low 1.02 | locus YBR009C, strain hhf1, active compounds read low 1 | locus YBR021W, strain FUR4, active compounds read low 0.968 | locus YBR023C, strain chs3, active compounds read low 1.04 | locus YBR171W, strain sec66, active compounds read low 1.04 | locus YBR229C, strain ROT2, active compounds read low 0.983 | locus YBR231C, strain swc5, active compounds read low 1.02 | locus YBR279W, strain paf1, active compounds read low 1.02 | locus YCL011C, strain gbp2, active compounds read low 1.02 | locus YCL016C, strain dcc1, active compounds read low 1.04 | locus YCL029C, strain bik1, active compounds read low 0.966 | locus YCL061C, strain MRC1 (second series), active compounds read low 1 | locus YCL069W, strain vba3, active compounds read low 1 | locus YCR088W, strain abp1, active compounds read low 1.02 | locus YDL005C, strain med2, active compounds read low 1.02 | locus YDL035C, strain GPR1, active compounds read low 0.996 | locus YDL040C, strain nat1, active compounds read low 1.02 | locus YDL074C, strain BRE1, active compounds read low 1.02 | locus YDL101C, strain DUN1, active compounds read low 0.985 | locus YDL134C, strain PPH21, active compounds read low 0.985 | locus YDL185W, strain tfp1, active compounds read low 0.979 | locus YDL192W, strain arf1, active compounds read low 0.964 | locus YDR001C, strain nth1, active compounds read low 1.01 | locus YDR069C, strain doa4, active compounds read low 1.02 | locus YDR101C, strain arx1, active compounds read low 0.975 | locus YDR137W, strain rgp1, active compounds read low 1.04 | locus YDR150W, strain NUM1, active compounds read low 0.99 | locus YDR159W, strain sac3, active compounds read low 0.982 | locus YDR162C, strain NBP2, active compounds read low 1.01 | locus YDR195W, strain ref2 1.01 | locus YDR297W, strain sur2, active compounds read low 1.03 | locus YDR318W, strain mcm21, active compounds read low 0.976 | locus YDR334W, strain swr1, active compounds read low 1.02 | locus YDR335W, strain msn5, active compounds read low 1.04 | locus YDR388W, active compounds read low 0.975 | locus YDR392W, strain spt3, active compounds read low 1.05 | locus YDR502C, strain sam2, active compounds read low 1 | locus YEL003W, strain gim4, active compounds read low 0.997 | locus YEL037C, strain rad23, active compounds read low 1.02 | locus YEL061C, strain CIN8 (second series), active compounds read low 1.02 | locus YEL061C, strain CIN8, active compounds read low 0.989 | locus YER002W, strain NOP16, active compounds read low 0.993 | locus YER015W, strain faa2, active compounds read low 1.02 | locus YER016W, strain bim1, active compounds read low 1.02 | locus YER110C, active compounds read low 0.978 | locus YER111C, strain swi4, active compounds read low 1 | locus YER155C, strain BEM2 (second series), active compounds read low 1.02 | locus YER155C, strain BEM2, active compounds read low 0.992 | locus YER167W, strain BCK2, active compounds read low 0.988 | locus YFR010W, strain ubp6, active compounds read low 0.99 | locus YGL078C, strain dbp3, active compounds read low 0.987 | locus YGL086W, strain mad1, active compounds read low 0.989 | locus YGL167C, strain pmr1, active compounds read low 1.02 | locus YGL173C, strain kem1, active compounds read low 1.02 | locus YGL227W, strain vid30, active compounds read low 1.01 | locus YGL240W, strain doc1, active compounds read low 1.02 | locus YGL248W, strain PDE1, active compounds read low 0.99 | locus YGL253W, strain hxk2, active compounds read low 1.03 | locus YGR078C, strain PAC10, active compounds read low 0.992 | locus YGR135W, strain pre9, active compounds read low 0.976 | locus YGR229C, strain SMI1, active compounds read low 1.03 | locus YGR252W, strain gcn5, active compounds read low 1.05 | locus YHR013C, strain ard1, active compounds read low 1.05 | locus YHR027C, strain rpn1, active compounds read low 1.02 | locus YHR030C, strain SLT2, active compounds read low 0.984 and 0.992 | locus YHR079C, strain IRE1 (second series), active compounds read low 0.965 | locus YHR079C, strain IRE1, active compounds read low 0.988 | locus YHR094C, strain hxt1, active compounds read low 0.985 | locus YHR129C, strain ARP1, active compounds read low 0.995 | locus YHR142W, strain chs7, active compounds read low 1.05 | locus YHR200W, strain rpn10, active compounds read low 0.979 | locus YIL066C, strain RNR3, active compounds read low 0.989 | locus YIL073C, strain SPO22, active compounds read low 0.94 | locus YIL125W, strain kgd1, active compounds read low 0.983 | locus YIR030C, strain dcg1, active compounds read low 0.97 | locus YJL092W, strain hpr5, active compounds read low 1.01 | locus YJL095W, strain BCK1 (second series), active compounds read low 1.03 | locus YJL095W, strain BCK1, active compounds read low 1.01 and 0.99 | locus YJL115W, strain asf1, active compounds read low 1.03 | locus YJL129C, strain trk1, active compounds read low 1.04 | locus YJL134W, strain LCB3, active compounds read low 0.989 | locus YJL154C, strain vps35, active compounds read low 1.01 | locus YJL164C, strain tpk1, active compounds read low 1.01 | locus YJL166W, strain qcr8, active compounds read low 1.02 | locus YJL168C, strain set2, active compounds read low 0.978 | locus YJL187C, strain SWE1 (second series), active compounds read low 0.984 | locus YJL187C, strain SWE1, active compounds read low 1 | locus YJR043C, strain POL32, active compounds read low 0.997
